According to article PMC5540273 (PLoS ONE, 2017):

Tested on: LCK
Conditions: concentration: 1 μM, replicates: in singlicate; n = 1
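Further: KINOMEscan kinase panel screen.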

Point of comparison: O=C(NCCNc1ccnc(Nc2ccc(F)cc2)n1)c1cc2ccccc2s1 [GSK1379874], “%Inh” value 12%. Against it:
- CCc1nc(-c2cccc(C)c2)c(-c2ccnc(NCc3ccccc3)c2)s1 — lower, 0%
- O=c1cc(N2CCOCC2)nc2n(Cc3cccc4ccccc34)ccn12 [GSK2333389] — lower, 2%
- CN1c2ccc(NCc3ccc(F)cc3)cc2-c2c(cnn2C)S1(=O)=O — lower, 4%
- Cc1ccc(NC(=O)c2ccnc(N3CCN(C)CC3)c2)cc1-c1ccc(C(=O)NCC2CC2)cc1 [GW775604] — lower, 0%
- Cc1ccc(C(=O)NCC(N)=O)cc1-n1c(C)cc(OCc2ccc(F)cc2F)c(Br)c1=O — higher, 25%
- COCCNC(=O)c1ccc(-c2cc(C(=O)NC3CC3)cc(F)c2C)cc1 [GW868318] — lower, 4%
- COc1ccc(Nc2ncc(C#N)c(Nc3ccccc3C(N)=O)n2)cc1N1CCN(C)CC1.Cl [GSK1558669] — higher, 100%
- COc1ccc(S(=O)(=O)NC2CCN(c3cc(C)nc(Nc4cccc(C#N)c4)n3)CC2)cc1.O=C(O)C(F)(F)F [GSK1653539] — lower, 8%
- COc1ccc(Nc2nccc(N3CCC(NC(=O)Nc4cc(C)ccc4C)C3)n2)cc1 (stereo not shown) [GSK1379741] — lower, 0%
- CC(C)(C)n1cnc2c(N)ncnc21 [SKF-97359] — lower, 0%
- COc1cc2ncn(-c3cc(OCc4sccc4Cl)c(C(N)=O)s3)c2cc1OC [GSK448459] — higher, 34%
- COC(=O)Nc1nc2cc(Oc3ccc(NC(=O)Nc4cc(F)ccc4F)cc3)ccc2[nH]1.Cl [GW701424] — higher, 57%
- Cc1c2ccc(N(C)c3ccnc(Nc4cccc(S(N)(=O)=O)c4)n3)cc2nn1Cc1ccccc1.Cl.Cl [GW787226] — higher, 90.7%
- CCn1cnc2c(N)ncnc21 [GW345098] — lower, 5%
- O=C1Cc2cc(Nc3nc(NCc4cccc(S(=O)(=O)C(F)(F)F)c4)ncc3C(F)(F)F)ccc2N1 — lower, 0%
- Cl.Oc1cccc(Nc2ccnc3cc(-c4ccncc4)ccc23)c1 [GW494601] — higher, 98.7%
- Cn1cc(-c2ccc3c(c2)CCN3C(=O)Cc2ccccc2Cl)c2c(N)ncnc21 [GSK2608885] — higher, 99.5%
- NS(=O)(=O)CCc1cccc(Nc2nccc(-c3c(-c4cccc(NC(=O)c5c(F)cccc5F)c4)nn4ccccc34)n2)c1 [GSK336735] — higher, 99.6%
- O=c1cc(N2CCOCC2)nc2n(Cc3cccc(Cl)c3Cl)c(C3CC3)nn12 [GSK2358994] — higher, 23%
- COc1ccc(COc2cc(-n3cnc4ccccc43)sc2C(N)=O)cc1 [GSK1024304] — higher, 16%
- c1ccc(-c2n[nH]cc2-c2ccnc3ccccc23)nc1 [GW271431] — higher, 17%
- CN(C1=C(c2ccccc2)C(=O)NC1=O)c1ccccc1 [SB-334860] — higher, 20%
- COc1ccc(CNC(=O)NC2CCN(c3ccnc(Nc4ccc(OC)cc4)n3)C2)cc1 (stereo not shown) [GSK1379727] — lower, 8%
- COc1cc2c(cc1OC[C@@H](O)CO)ncc1c3ccc(C#N)cc3[nH]c21 — lower, 0%
- c1ccc(-c2cc(-c3c[nH]nc3-c3ccccn3)ccn2)cc1 [GW576604] — lower, 0%
- Cc1cccc(-c2nc(-c3ccc(S(C)(=O)=O)cc3)sc2-c2ccncc2)c1 — higher, 23%
- Cc1cccc(Cn2ccn3c(=O)cc(N4CCOCC4)nc23)c1 [GSK2297542] — higher, 26%
- Fc1ccc(-c2nn3c(OCC(F)(F)F)cccc3c2-c2ccncc2)cc1 [GW514784] — lower, 7%
- N#Cc1c(N2CCOCC2)sc(-c2ccn[nH]2)c1-c1ccc(Cl)cc1 — higher, 13%
- COc1cc2c(cc1OCCN1CCN(C)CC1)ncc1c3ccc(C#N)cc3[nH]c21 — higher, 57%
- CC(=O)Nc1ccc(COc2ccc(Nc3ccnc4cc(-c5ccccn5)ccc34)cc2)cc1.Cl [GW440148] — higher, 31%
- [2H]C([2H])(c1cccc(C(F)(F)F)c1C)n1ccn2c(=O)nc(N3CCOCC3)cc12 [GSK2336394] — higher, 25%
- COc1ccc(Nc2nccc(N3CCC(NC(=O)Nc4cccc(C(C)=O)c4)C3)n2)cc1 (stereo not shown) [GSK1379731] — lower, 0%
